These results are taken from PubChem BioAssay (NCATS).

Records with an inconclusive call do not appear. Activity calls are given as the source filed them. Unless noted, the call rests on the fitted dose curve; in most records, active means well fitted curve in the direction sought with a large enough effect; inconclusive means small, poorly fitted or top-dose-only effect, or another doubt; inactive means no such curve, though single readings can be large; an effect the other way counts as inactive or inconclusive.

The target of assay [1] is Vitamin D3 receptor (Homo sapiens) (UniProt P11473). The assay can be described thus: qHTS assay for small molecule antagonists of vitamin D receptor signaling (AID 588541; calls by dose curve;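 further: receptor activated by calcitriol during compound treatment; series mostly up to about 77 µM; on the % scale 0 is the no-effect control and ±100 the full control effect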). Put shortly: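 VDR-UAS-bla HEK293T cells in 2% charcoal-stripped FBS were stimulated with 1-alpha,25-dihydroxyvitamin D3 (3 nM final) plus compound for 16 h at 37 C. The beta-lactamase CCF4 readout was normalized to 50 nM agonist and DMSO, and Hill fits gave IC50.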
A general note: qHTS replaces the single test concentration by a dilution series.

Assay [2] shares this target. The assay can be described thus: qHTS assay for small molecule agonists of vitamin D receptor signaling (AID 588543; calls by dose curve;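 further: 0% = DMSO basal and 100% = reference agonist control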). Put shortly: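 Agonist-mode beta-lactamase reporter: HEK293T VDR-UAS-bla cells in charcoal-stripped 2% FBS, compound series 16 h 37 C, CCF4 2 h RT. EC50 from Hill fit, scaled against DMSO and 50 nM calcitriol control.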
Assay [3] deals with Thyroid hormone receptor beta (Homo sapiens) (UniProt P10828). The assay can be described thus: qHTS assay for small molecule agonists of thyroid hormone receptor beta signaling (AID 588545; calls by dose curve;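 further: 0% = DMSO only and 100% = 10 nM T3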). Put shortly:
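Stimulation of a TR-driven beta-lactamase reporter was quantified in GripTite HEK 293 cells. Compound series ran for 18 hrs; curves were normalized to T3 and DMSO controls and fitted to yield EC50.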

The nature of assay [4]: qHTS assay for small molecule antagonists of retinoid X receptor alpha signaling (AID 588546; active means well fitted inhibition curve with a large enough effect in the signal ratio, with a control signal flat, not every such curve was filed as active; the % refers to the signal ratio;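 further: cells stimulated with 9-cis-retinoic acid as agonist; on the % scale 0 is the no-effect control and ±100 the full control effect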). Particulars: HEK293T RXRa-UAS-bla, beta-lactamase ratio, antagonist mode; measured here: W530 green channel, cytotoxicity proxy. Put shortly:
(§1)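 Beta-lactamase reporter inhibition, read as CCF4 fluorescence ratio (ex 405, em 460/530 nm) after 2 h at RT. HEK293T UAS-bla cells, 2500/well, were stimulated with 9-cis-RA at 500 or 100 nM final alongside test compound for 18 h at 37 C.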

The target of assay [5] is Retinoic acid receptor RXR-alpha (Homo sapiens) (UniProt P19793). The assay is described as above. Particulars: HEK293T RXRa-UAS-bla, beta-lactamase ratio, antagonist mode. In a few lines:
as §1

Assay [6] is described as follows: qHTS assay for small molecule activators of the p53 signaling pathway (AID 651743; active means well fitted activation curve with a large enough effect in the signal ratio, not every such curve was filed as active; the % refers to the signal ratio; further: series mostly up to about 92 µM; % of control where 0% means no effect). Conditions: HCT-116 p53RE-bla, beta-lactamase FRET ratio, 16 h; activation: stronger effect = higher value. Put shortly:
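HCT-116 p53RE-bla, 4,000 cells/well; 5 h settle; cpd/DMSO 16 h, 37 C; LiveBLAzer B/G 2 h RT; fluorescence intensity.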

Assay [7] is described as follows: qHTS assay for small molecule activators of the nuclear factor-kappa B (NF-kB) signaling pathway (AID 651749; active means well fitted activation curve with a large enough effect in the signal ratio; the % refers to the signal ratio; further: series mostly up to about 77 µM; % of control where 0% means no effect). Conditions: NF-kB-bla ME-180 cells, beta-lactamase FRET ratio, 16 h; activation: stronger effect = higher value. Put shortly: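 Incubation lasted 16 hr at 37C in 5% CO2 after 23 nL compound addition to ME-180 NF-kB-bla cells. Activation appears as beta-lactamase-mediated FRET loss.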

Assay [8] can be described thus: qHTS assay for environmental chemicals that activate the Aryl hydrocarbon Receptor (AhR) signaling pathway (AID 651777). Further: % of control where 0% means no effect; nearly all actives have a fitted effect of over 15% in size. Particulars: 1A2-DRE human hepatoma cells, luciferase, 24 h; activation: stronger effect = higher value. In a few lines:
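Induction of CYP1A2 transcription through AhR is detected by luciferase in 1A2-DRE hepatoma cells. Compounds or DMSO act for 24 hr at 37 C before a 30 min One-Glo step at room temperature.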

Assay [9] concerns the target Peroxisome proliferator-activated receptor alpha (Homo sapiens) (UniProt Q07869). The assay can be described thus: qHTS assay for small molecule agonists of the peroxisome proliferator-activated receptor alpha (PPARalpha) signaling pathway (AID 651778). Further: % of control where 0% means no effect. Particulars: PathHunter PPARalpha complementation, chemiluminescence, 6 h; max response: stronger effect = higher value. Put shortly:
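Enzyme-fragment complementation assay in which ligand-bound PPARalpha translocates and forms an active enzyme that generates chemiluminescence. Cells were plated overnight, exposed to compound for 6 hr at 37 C, and then given detection reagent for 60 min at room temperature.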

Assay [10] can be described thus: qHTS assay for small molecule agonists of the antioxidant response element (ARE) signaling pathway measured by Nrf2-dependant transcriptional activity (AID 720636; active means well fitted curve in the direction sought with a large enough effect in the repeat runs; an effect the other way counts as inactive or inconclusive;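 further: HepG2 cells with an ARE-driven luciferase reporter; % of control where 0% means no effect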). In a few lines: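 We exposed ARE-luc HepG2 cells, seeded in assay medium with 1% dialyzed FBS and allowed 6 hr to adhere, to test compounds overnight (16 hr, 37 C) before measuring luciferase with ONE-Glo.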

Assay [11] is described as follows: qHTS assay for small molecule agonists of the antioxidant response element (ARE) signaling pathway measured by Nrf2-dependant transcriptional activity - cell viability counter screen (AID 720653; active means well fitted curve in the direction sought with a large enough effect in the repeat runs; an effect the other way counts as inactive or inconclusive; further: on the % scale 0 is the no-effect control and ±100 the full control effect). Conditions: ARE-bla HepG2 viability, CellTiter-Glo ATP luminescence, 16 h; max response: stronger effect = lower value. Put shortly: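 ARE-bla HepG2 cells treated with compounds for 16 h at 37C; this counter screen measures viability as intracellular ATP by CellTiter-Glo luminescence after 30 min at room temperature.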

Assay [12] in a line: qHTS assay for cell viability of the p53RE-bla HCT-116 cell line (AID 743292). Further: on the % scale 0 is the no-effect control and ±100 the full control effect; nearly all actives have a fitted effect of over 55% in size. In a few lines:
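In this qHTS counter-screen, metabolically competent p53RE-bla HCT-116 cells were counted via their ATP content. Compounds were applied for 16 h at 37 C and luciferase-coupled luminescence was measured.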

Assay [13] addresses Nuclear receptor subfamily 1 group I member 2 (Rattus norvegicus) (UniProt Q9R1A7). Nature of the assay: qHTS assay for small molecule activators of the rat pregnane X receptor (rPXR) signaling pathway (AID 651751; call rule not given here; further: 0% is about no effect). Conditions: rPXR reporter cells, luciferase (One-Glo), 24 h.
Assay [14] is described as follows: qHTS assay for small molecule activators of the human pregnane X receptor (PXR) signaling pathway (AID 720659; call rule not given here; further: 0% is about no effect).
A short description of assay [15]: qHTS assay for small molecule antagonists of peroxisome proliferator-activated receptor delta signaling (AID 588535).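 Further: cells co-treated with a PPAR-delta agonist as stimulator during compound exposure.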 Conditions: HEK293T PPARd-UAS-bla, beta-lactamase FRET ratio, 18 h; 460 nm channel. Put shortly:
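Cells were seeded at 4000 per well in assay medium containing 2% charcoal/dextran FBS and held 5 hrs at 37 C. Compounds were then added for 18 hrs. CCF4 substrate was applied for 2 hrs at room temperature before fluorescence reading.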

Assay [16] concerns the target Peroxisome proliferator-activated receptor gamma (Homo sapiens) (UniProt P37231). The assay can be described thus: qHTS assay for small molecule agonists of peroxisome proliferator-activated receptor gamma signaling (AID 588536; active means well fitted curve in the direction sought with a large enough effect in the signal ratio, with a control signal flat, not every such curve was filed as active; the % refers to the signal ratio;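 further: 0% = DMSO basal wells and 100% = rosiglitazone at 2 µM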). Put shortly:
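GeneBLAzer PPAR-gamma-UAS-bla HEK293 cells in 1% charcoal/dextran-treated FBS medium were treated 16 h at 37 C with compounds. Beta-lactamase activity was read by CCF4 ratio (460/530 nm). Response was normalized to 2 uM rosiglitazone (100%) and DMSO, then Hill-fitted for EC50 and efficacy.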

Assay [17] can be described thus: qHTS assay for small molecule agonists of retinoid X receptor alpha signaling (AID 588544; calls by dose curve;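 on activation: 0% = DMSO basal wells and 100% = reference agonist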). Conditions: HEK293T RXRa-UAS-bla, beta-lactamase reporter, 18 h; 530 nm emission.
The target of assay [18] is Retinoic acid receptor RXR-alpha (Homo sapiens) (UniProt P19793). The description is as above.
Assay [19] is described as follows: qHTS assay for cell viability of HEK293 cells (AID 743288). Further: on the % scale 0 is the no-effect control and ±100 the full control effect; nearly all actives have a fitted effect of over 50% in size. Conditions: ATP luminescence (CellTiter-Glo), 18 h; max response: stronger effect = lower value. Put shortly:
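Total intracellular ATP, measured with a luciferase-coupled reagent, indicates the number of viable HEK293 cells. Exposure to test chemicals lasts 18 h at 37 C in 1,536-well format at 2,000 cells/well.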

Assay [20] deals with Peroxisome proliferator-activated receptor gamma (Homo sapiens) (UniProt P37231). Nature of the assay: qHTS assay for small molecule antagonists of peroxisome proliferator-activated receptor gamma signaling (AID 588537; active means well fitted inhibition curve with a large enough effect in the signal ratio, with a control signal flat, not every such curve was filed as active; the % refers to the signal ratio;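 further: reporter cells co-stimulated with 50 nM rosiglitazone agonist during compound treatment; % of control where 0% means no effect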). Put shortly:
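Step one: plate 3000 HEK293 UAS-bla cells per well in medium with 1% stripped serum and hold 6-6.5 h at 37 C. Step two: add compound and 50 nM agonist for 16 h. Step three: CCF4 loading, fluorescence read.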

Sequence of Peroxisome proliferator-activated receptor alpha (Homo sapiens) (Q07869 whole entry, looked up, the tested form may be a part): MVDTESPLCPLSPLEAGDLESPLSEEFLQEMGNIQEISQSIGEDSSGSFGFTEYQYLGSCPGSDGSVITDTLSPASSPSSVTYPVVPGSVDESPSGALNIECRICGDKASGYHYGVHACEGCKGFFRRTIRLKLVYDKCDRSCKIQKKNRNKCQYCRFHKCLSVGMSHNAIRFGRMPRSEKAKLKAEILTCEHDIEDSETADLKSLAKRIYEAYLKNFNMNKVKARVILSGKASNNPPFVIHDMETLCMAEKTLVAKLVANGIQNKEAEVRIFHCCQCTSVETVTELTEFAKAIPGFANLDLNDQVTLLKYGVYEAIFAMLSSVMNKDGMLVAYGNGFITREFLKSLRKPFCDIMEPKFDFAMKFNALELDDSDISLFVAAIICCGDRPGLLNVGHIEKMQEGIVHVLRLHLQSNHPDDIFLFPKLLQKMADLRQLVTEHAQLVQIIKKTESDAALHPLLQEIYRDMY
Sequence of Vitamin D3 receptor (Homo sapiens) (P11473 whole entry, looked up): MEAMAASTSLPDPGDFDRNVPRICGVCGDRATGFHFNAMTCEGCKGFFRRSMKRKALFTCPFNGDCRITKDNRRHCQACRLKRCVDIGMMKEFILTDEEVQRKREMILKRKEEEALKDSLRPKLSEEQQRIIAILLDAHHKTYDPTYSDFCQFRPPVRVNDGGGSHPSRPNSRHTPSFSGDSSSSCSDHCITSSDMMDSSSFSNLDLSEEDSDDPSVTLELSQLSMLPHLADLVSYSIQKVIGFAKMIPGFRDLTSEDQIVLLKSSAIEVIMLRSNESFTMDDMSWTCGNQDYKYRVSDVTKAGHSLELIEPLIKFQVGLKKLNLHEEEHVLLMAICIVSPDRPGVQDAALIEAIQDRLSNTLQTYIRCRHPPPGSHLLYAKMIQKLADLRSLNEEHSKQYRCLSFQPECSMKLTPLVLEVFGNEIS
Sequence of Retinoic acid receptor RXR-alpha (Homo sapiens) (P19793 whole entry, looked up): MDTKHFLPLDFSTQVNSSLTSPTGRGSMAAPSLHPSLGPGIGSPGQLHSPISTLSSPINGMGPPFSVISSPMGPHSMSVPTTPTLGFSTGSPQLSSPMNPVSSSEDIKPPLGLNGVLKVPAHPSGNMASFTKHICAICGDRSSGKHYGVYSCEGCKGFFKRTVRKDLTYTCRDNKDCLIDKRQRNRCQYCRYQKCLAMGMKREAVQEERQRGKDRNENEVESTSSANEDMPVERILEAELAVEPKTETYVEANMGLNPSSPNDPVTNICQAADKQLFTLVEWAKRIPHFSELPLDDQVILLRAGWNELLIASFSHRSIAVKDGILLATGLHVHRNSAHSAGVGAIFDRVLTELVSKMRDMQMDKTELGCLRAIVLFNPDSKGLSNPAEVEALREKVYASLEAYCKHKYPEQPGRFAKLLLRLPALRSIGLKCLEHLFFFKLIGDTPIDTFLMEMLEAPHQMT
Sequence of Nuclear receptor subfamily 1 group I member 2 (Rattus norvegicus) (Q9R1A7 whole entry, looked up): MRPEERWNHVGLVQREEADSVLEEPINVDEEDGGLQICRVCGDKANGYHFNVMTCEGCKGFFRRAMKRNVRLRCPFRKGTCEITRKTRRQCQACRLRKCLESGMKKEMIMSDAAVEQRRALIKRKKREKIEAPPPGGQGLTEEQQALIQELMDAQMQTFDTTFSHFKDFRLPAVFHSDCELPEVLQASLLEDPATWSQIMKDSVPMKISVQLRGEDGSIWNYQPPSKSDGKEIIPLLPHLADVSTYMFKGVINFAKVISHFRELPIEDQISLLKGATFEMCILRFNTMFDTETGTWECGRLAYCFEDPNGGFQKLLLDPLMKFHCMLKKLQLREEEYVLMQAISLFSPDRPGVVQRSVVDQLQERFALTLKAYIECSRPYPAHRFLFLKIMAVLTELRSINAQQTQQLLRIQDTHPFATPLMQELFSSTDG
Sequence of Peroxisome proliferator-activated receptor gamma (Homo sapiens) (P37231 whole entry, looked up): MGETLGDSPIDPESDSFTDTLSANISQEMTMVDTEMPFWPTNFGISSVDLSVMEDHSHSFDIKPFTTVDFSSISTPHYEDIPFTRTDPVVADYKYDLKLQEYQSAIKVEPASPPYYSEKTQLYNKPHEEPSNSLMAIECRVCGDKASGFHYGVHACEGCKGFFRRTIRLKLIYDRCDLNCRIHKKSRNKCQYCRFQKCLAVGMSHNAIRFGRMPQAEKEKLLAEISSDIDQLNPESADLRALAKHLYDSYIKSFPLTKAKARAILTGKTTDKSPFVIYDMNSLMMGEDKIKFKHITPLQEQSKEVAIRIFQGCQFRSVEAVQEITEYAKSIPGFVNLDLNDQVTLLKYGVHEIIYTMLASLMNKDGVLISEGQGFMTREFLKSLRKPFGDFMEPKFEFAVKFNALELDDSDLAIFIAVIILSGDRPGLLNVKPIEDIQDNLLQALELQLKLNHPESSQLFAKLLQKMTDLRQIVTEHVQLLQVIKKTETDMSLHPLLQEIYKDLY
Sequence of Thyroid hormone receptor beta (Homo sapiens) (P10828 whole entry, looked up): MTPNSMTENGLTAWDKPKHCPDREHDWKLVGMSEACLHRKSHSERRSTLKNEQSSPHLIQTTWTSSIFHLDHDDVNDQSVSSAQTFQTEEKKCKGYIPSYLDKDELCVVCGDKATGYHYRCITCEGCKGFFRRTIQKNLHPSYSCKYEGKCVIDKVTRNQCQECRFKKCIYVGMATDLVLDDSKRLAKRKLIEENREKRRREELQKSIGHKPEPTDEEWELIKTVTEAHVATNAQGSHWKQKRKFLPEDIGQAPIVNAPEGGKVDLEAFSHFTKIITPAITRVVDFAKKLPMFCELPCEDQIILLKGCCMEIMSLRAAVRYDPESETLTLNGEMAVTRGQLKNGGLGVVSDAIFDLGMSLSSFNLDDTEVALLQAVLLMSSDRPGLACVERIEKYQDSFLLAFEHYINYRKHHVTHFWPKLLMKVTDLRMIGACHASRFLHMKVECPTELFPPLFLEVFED

Consider `Cc1ccc(Cl)cc1Cl`, for which the Potency result in assay [1], in assay [3], in assay [10] and in [12] was “inactive” each time. Moreover, the compound was called inactive in [2] and in assay [14]. Besides, the max response in assay [4] was -6.55%; in assay [5], -30.4% (inactive); in assay [9], -0.243% (inactive); in assay [11], 7.57% (inactive); in assay [13], 1.69% (inactive). In addition, the activation in assay [6] is 1.63% (inactive); in assay [7] it was -1.58% (inactive); in assay [8] it was 1.78% (inactive).
As to `C/C(=C\C(C)CC(C)CC(C)C)C1CC(=O)OC1=O` (configuration not stated), the max response in assay [15] is 29.8%; in assay [17], 7.08%; in assay [4], -6.65%; in assay [5], 4.94% (inactive); in assay [9] it was -0.902% (inactive); in [11] it was -17.9% (inactive). The max response in assay [19] was -7.26% (inactive); in [13], 3.67% (inactive). Besides, the compound was called inactive in assay [16], in assay [2] and in assay [14]. Further, the Potency entry in assay [1], in assay [18], in [3], in assay [10] and in assay [12] was “inactive” each time. Also, the activation in assay [6] was -3.07% (inactive); in [7], -0.74% (inactive); in [8] it was 1.33% (inactive).
Take `Nc1ccc(N)c2c1C(=O)c1c(N)ccc(N)c1C2=O`: the outcome in assay [16], in [2] and in assay [14] was inactive. In addition, the Potency result in assay [20], in assay [1], in assay [3] and in assay [12] was “inactive” in each case. The max response is -9.83% in assay [17], 7.09% (inactive) in assay [9], -2.4% (inactive) in assay [11] and -7.59% (inactive) in assay [13]. Moreover, the results for the activation in [7] and in assay [8] were 7.06% (inactive) and 12.2% (inactive), respectively.
As to `Cc1cc(C)c(N)c(Cl)c1`, the max response in assay [15] was 24.2%; in [17] it was -1.71%; in assay [9] it was -1.91% (inactive); in assay [11], 2.61% (inactive); in assay [19] it was -10.1% (inactive); in assay [13], -0.981% (inactive). Further, the compound was called inactive in assay [16], in assay [2] and in assay [14]. Moreover, the Potency result in assay [20], in assay [1], in [18], in assay [3], in assay [10] and in assay [12] was “inactive” each time. The activation in assay [6] was -7.91% (inactive); in [8], -1.79% (inactive).
As to `CCCCCc1ccc(N)cc1`, the max response is 19.2% in assay [15]; -0.233% in assay [17]; -8.57% in assay [4]; -25% (inactive) in assay [5]; -1.26% (inactive) in assay [9]; 5.18% (inactive) in [11]. Moreover, the max response in assay [13] is 1.5% (inactive). Also, the result in assay [16], in assay [2] and in assay [14] was inactive. Moreover, the Potency entry in assay [20], in assay [1], in assay [18], in assay [3], in [10] and in assay [12] was “inactive” each time. Besides, the activation is 9.16% (inactive) in assay [6], 1.37% (inactive) in [7] and 1.05% (inactive) in assay [8].
Turning to `CN(C)Cc1cc(CN(C)C)c(O)c(CN(C)C)c1`, the compound was called inactive in assay [16] and in assay [14]. The max response in assay [17] is -13.7%; in assay [4], -16.5%; in [5] it was -13.1% (inactive); in assay [9], -1.39% (inactive); in assay [11], -15.7% (inactive); in [19] it was -7.71% (inactive). The max response in assay [13] is 1.59% (inactive). Further, the Potency result in assay [18], in assay [3] and in assay [12] was “inactive” each time. For the same compound, the activation in assay [6] was -4% (inactive); in assay [7] it was -0.675% (inactive); in assay [8] it was -0.0067% (inactive).
